According to PubChem BioAssay (Tox21):
Values without a mark were called inactive. Results filed as inconclusive are left out. Where a call stands in place of a potency, no number is given. The source made the active and inactive calls. Unless noted, the call rests on the fitted dose curve.

What was measured:
[1] = Nuclear factor erythroid 2-related factor 2/antioxidant responsive element (Nrf2/ARE) small molecule agonists: qHTS cell viability counter screen in human keratinocytes (AID 1919968; active means well fitted curve in the direction sought with a large enough effect in the repeat runs; an effect the other way counts as inactive or inconclusive; further: nearly all actives have a fitted effect of over 55% in size)
How it was run: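 KeratinoSens HaCaT cells, 1,500/well, preincubated 5 h, then exposed to compounds in DMSO for 23 h at 37 C/5% CO2. Viability read as CellTiter-Fluor fluorescence after 1 h, in the same wells as the ARE-luciferase read.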

[2] = Nuclear factor erythroid 2-related factor 2/antioxidant responsive element (Nrf2/ARE) small molecule agonists: luciferase reporter gene qHTS assay in human keratinocytes (AID 1919969); further: nearly all actives have a fitted effect of over 35% in size
[3] = biological target: Gonadotropin-releasing hormone receptor (Homo sapiens) (UniProt P30968); assay: Human gonadotropin-releasing hormone receptor (GnRHR) small molecule agonists, calcium flux assay in GnRHR-HEK293 cells (AID 1920063); further: nearly all actives have a fitted effect of over 35% in size
Sequence of Gonadotropin-releasing hormone receptor (Homo sapiens) (P30968 whole entry, looked up): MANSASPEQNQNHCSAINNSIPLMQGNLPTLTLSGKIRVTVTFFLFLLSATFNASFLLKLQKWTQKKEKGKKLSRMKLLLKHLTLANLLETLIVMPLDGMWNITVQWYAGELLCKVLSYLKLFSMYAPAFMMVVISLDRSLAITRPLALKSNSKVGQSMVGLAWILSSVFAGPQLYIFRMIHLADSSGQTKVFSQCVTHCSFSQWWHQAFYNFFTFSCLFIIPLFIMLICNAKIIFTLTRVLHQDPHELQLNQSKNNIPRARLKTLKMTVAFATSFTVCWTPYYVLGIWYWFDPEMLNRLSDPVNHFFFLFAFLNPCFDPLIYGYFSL
How it was run: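 HEK293 cells stably expressing human GnRHR were dye-loaded for 1 h at 37 C. Compound was added in agonist mode and fluorescence (Ex/Em 480/540) recorded kinetically for 3 min. Fifteen concentrations, triplicates.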

[4] = biological target: KiSS-1 receptor (Homo sapiens) (UniProt Q969F8); assay: Human kisspeptin (KISS1R) small molecule agonists, calcium flux assay in KISS1R-HEK293 cells (AID 1920064; active means well fitted curve in the direction sought with a large enough effect in the repeat runs; an effect the other way counts as inactive or inconclusive)
Sequence of KiSS-1 receptor (Homo sapiens) (Q969F8 whole entry, looked up): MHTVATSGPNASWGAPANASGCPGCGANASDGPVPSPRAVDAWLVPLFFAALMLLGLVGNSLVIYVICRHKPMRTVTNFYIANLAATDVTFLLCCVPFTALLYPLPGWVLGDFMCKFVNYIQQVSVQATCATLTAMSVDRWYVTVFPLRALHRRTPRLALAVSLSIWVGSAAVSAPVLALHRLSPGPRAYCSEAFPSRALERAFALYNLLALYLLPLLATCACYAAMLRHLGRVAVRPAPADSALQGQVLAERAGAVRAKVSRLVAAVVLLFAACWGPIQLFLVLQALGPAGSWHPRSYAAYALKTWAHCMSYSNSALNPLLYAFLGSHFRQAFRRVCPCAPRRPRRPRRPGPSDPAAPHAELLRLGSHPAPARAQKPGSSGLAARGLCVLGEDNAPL
How it was run: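 HEK293 cells stably expressing human KISS1R were loaded with calcium dye for 1 h at 37 C, then given compound; fluorescence (Ex/Em 480/540) was read kinetically for 3 min. Fifteen concentrations, triplicate.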

[5] = G protein-coupled receptor (GPCR) small molecule agonists, calcium flux assay: HEK293 wild type cell line counter screen (AID 1920065)
How it was run: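 Wild-type HEK293 cells plated 18 h, loaded with calcium dye 1 h at 37 C, then compounds added in agonist mode (ATP as positive control). Kinetic fluorescence Ex/Em 480/540 recorded 3 min at 1 sec intervals; 15 concentrations, triplicate.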

[6] = p53 small molecule agonists, cell-based qHTS assay with human liver microsomes (AID 1963577);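 further: p53 response element beta-lactamase reporter cells with liver microsomes plus NADPH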
How it was run: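 In this qHTS, p53 response-element beta-lactamase cells receive test compound together with a microsome/NADPH activating system (0.5 mg/mL final each) and are incubated 16 h at 37 C before LiveBLAzer fluorescence detection.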

[7] = p53 small molecule agonists, cell-based qHTS assay with rat liver microsomes (AID 1963578)
How it was run: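 Agonist mode in p53RE-bla reporter cells, with compounds co-incubated 16 h at 37 C alongside 0.5 mg/mL rat liver microsomes and 0.5 mg/mL NADPH (final), followed by a 2 h LiveBLAzer detection step.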

[8] = p53 small molecule agonists, cell-based qHTS assay with human liver microsomes: qHTS cell viability counter screen (AID 1963579); further: nearly all actives have a fitted effect of over 45% in size
How it was run: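 Metabolically activated exposure: compounds, human liver microsomes and NADPH (0.5 mg/mL final apiece) were added to p53RE-bla cells seeded 5 h earlier, left 16 h at 37 C, and then assessed for viability by CellTiter-Glo luminescence.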

[9] = p53 small molecule agonists, cell-based qHTS assay with rat liver microsomes: qHTS cell viability counter screen (AID 1963580); further: nearly all actives have a fitted effect of over 45% in size
How it was run: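 Viability is assessed in parallel with the p53 reporter read: HCT-116 p53RE-bla cells receive compounds plus rat microsomes and NADPH (0.5 mg/mL final apiece), incubate 16 h at 37 C, and then CellTiter-Glo luminescence is recorded.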

[10] = p53 small molecule agonists, cell-based qHTS assay: qHTS cell viability counter screen (AID 1963581); further: nearly all actives have a fitted effect of over 45% in size
How it was run: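 p53RE-bla HCT-116 cells, compounds added 5 h after plating and incubated 16 h at 37 C. Cytotoxicity measured in the same wells as intracellular ATP by CellTiter-Glo luminescence after 30 min at room temperature.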

[11] = p53 small molecule agonists, cell-based qHTS assay (AID 1963582; active means well fitted activation curve with a large enough effect in the signal ratio in the repeat runs, not every such curve was filed as active; the % refers to the signal ratio)
How it was run: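 p53RE-bla reporter cells, compounds added in DMSO after 5 h plating, incubated 16 h at 37 C. Beta-lactamase read via 2 h room-temperature LiveBLAzer B/G FRET substrate, fluorescence intensity.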

[12] = biological target: 5-hydroxytryptamine receptor 2A (Homo sapiens) (UniProt P28223); assay: 5-hydroxytryptamine receptor 2A (HTR2A) small molecule agonists, cell-based qHTS assay (AID 1963587); further: nearly all actives have a fitted effect of over 30% in size; further: potency means the concentration at half of the fitted maximal effect
Sequence of 5-hydroxytryptamine receptor 2A (Homo sapiens) (P28223 whole entry, looked up): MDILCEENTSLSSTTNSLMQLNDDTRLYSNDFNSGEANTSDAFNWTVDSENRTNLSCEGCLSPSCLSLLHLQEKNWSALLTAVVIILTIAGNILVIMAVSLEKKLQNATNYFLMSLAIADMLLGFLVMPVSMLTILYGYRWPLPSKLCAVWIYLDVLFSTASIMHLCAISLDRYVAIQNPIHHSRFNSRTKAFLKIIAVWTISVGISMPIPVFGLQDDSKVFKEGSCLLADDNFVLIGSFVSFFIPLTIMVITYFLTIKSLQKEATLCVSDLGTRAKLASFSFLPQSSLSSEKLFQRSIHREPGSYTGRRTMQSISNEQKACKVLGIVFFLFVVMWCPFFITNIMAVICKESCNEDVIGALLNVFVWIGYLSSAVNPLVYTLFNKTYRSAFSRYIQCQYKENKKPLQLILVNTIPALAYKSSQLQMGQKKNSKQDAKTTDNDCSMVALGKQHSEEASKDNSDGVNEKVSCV
How it was run: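 CHO cells stably expressing human HTR2A, plated 18 h, loaded with calcium dye 1 h at 37 C. Agonist mode: compounds added and intracellular calcium fluorescence recorded kinetically for 2 min at 1 sec intervals.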

[13] = biological target: Muscarinic acetylcholine receptor M1 (Homo sapiens) (UniProt P11229); assay: Cholinergic receptor muscarinic 1 (CHRM1) small molecule antagonists, cell-based qHTS assay (AID 1963588); further: nearly all actives have a fitted effect of over 40% in size; further: potency means the concentration at half of the fitted maximal effect
Sequence of Muscarinic acetylcholine receptor M1 (Homo sapiens) (P11229 whole entry, looked up): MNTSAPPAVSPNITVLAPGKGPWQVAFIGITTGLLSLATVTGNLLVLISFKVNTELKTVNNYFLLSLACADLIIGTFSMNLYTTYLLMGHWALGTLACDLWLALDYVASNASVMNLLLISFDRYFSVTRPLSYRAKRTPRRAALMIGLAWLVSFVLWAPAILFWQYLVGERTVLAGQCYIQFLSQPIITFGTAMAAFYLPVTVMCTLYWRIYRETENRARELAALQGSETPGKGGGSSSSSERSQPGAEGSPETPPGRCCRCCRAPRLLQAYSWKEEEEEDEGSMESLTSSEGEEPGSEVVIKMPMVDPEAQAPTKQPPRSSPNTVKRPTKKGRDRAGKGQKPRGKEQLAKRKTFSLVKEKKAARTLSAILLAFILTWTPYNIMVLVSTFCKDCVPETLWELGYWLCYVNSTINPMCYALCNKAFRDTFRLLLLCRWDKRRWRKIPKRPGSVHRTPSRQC
How it was run: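 CHRM1-CHO calcium-flux assay, antagonist mode. Cells were seeded 18 h, dye-loaded 1 h at 37 C and given compound for 5 min at RT, then acetylcholine was added at 50nM. FDSS fluorescence was read 3 min; 15 concentrations, three runs.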

[14] = biological target: Muscarinic acetylcholine receptor M1 (Homo sapiens) (UniProt P11229); assay: Cholinergic receptor muscarinic 1 (CHRM1) small molecule agonists, cell-based qHTS assay (AID 1963589); further: nearly all actives have a fitted effect of over 35% in size
How it was run: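 CHO cells stably expressing human CHRM1 were loaded with calcium dye for 1 h at 37 C, then compound was added in agonist mode. Intracellular calcium fluorescence was followed kinetically at 1 s intervals. Fifteen concentrations were tested in three independent runs.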

[15] = cAMP Responsive Elements (CRE) small molecule agonists, cell-based qHTS assay (AID 1963590)
How it was run: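 CRE-bla HEK 293T cells, 2,000/well in DMEM with 10% dialyzed FBS and 25 mM HEPES, pre-incubated 18 h at 37 C, then exposed to compound 3 h at 37 C. Beta-lactamase reporter read with LiveBLAzer B/G FRET substrate after 2 h at room temperature.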

[16] = cAMP Responsive Elements (CRE) small molecule antagonists, cell-based qHTS assay (AID 1963591; active means well fitted inhibition curve with a large enough effect in the signal ratio in the repeat runs, not every such curve was filed as active; the % refers to the signal ratio)
How it was run: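 CRE-bla HEK293T cells plated 18 h, then given compound plus NKH477 at 0.25 uM final for 3 h at 37C. Beta-lactamase reporter read with LiveBLAzer B/G FRET substrate after 2 h at room temperature.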

[17] = biological target: Beta-2 adrenergic receptor (Homo sapiens) (UniProt P07550); assay: Adrenergic beta2 receptor (ADRB2) small molecule antagonists, cell-based qHTS assay (AID 1963592); further: nearly all actives have a fitted effect of over 50% in size; further: potency means the concentration at half of the fitted maximal effect
Sequence of Beta-2 adrenergic receptor (Homo sapiens) (P07550 whole entry, looked up): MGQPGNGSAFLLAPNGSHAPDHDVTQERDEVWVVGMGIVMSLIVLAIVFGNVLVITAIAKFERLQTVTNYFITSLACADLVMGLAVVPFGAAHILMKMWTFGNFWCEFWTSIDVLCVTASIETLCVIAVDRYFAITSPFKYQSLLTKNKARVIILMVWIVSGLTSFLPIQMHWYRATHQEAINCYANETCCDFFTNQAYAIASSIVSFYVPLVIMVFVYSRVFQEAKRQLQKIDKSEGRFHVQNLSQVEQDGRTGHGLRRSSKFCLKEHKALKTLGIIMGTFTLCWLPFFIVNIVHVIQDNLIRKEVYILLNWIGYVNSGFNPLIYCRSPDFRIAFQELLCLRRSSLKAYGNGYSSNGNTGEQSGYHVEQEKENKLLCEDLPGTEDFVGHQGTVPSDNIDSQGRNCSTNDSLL
How it was run: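 Cells (CHO, stable ADRB2 overexpression) incubated 18-20hr at 37C; compounds added from DMSO; agonist mix (1nM isoproterenol, 100uM IBMX, 25uM Ro-20-1724) added; 0.5hr RT; d2-cAMP and anti-cAMP-cryptate added; 1hr RT; 665/615 nm read.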

[18] = biological target: D(2) dopamine receptor (Homo sapiens) (UniProt P14416); assay: Dopamine D2 receptor (DRD2) small molecule agonists, cell-based qHTS assay (AID 1963594); further: nearly all actives have a fitted effect of over 35% in size
Sequence of D(2) dopamine receptor (Homo sapiens) (P14416 whole entry, looked up): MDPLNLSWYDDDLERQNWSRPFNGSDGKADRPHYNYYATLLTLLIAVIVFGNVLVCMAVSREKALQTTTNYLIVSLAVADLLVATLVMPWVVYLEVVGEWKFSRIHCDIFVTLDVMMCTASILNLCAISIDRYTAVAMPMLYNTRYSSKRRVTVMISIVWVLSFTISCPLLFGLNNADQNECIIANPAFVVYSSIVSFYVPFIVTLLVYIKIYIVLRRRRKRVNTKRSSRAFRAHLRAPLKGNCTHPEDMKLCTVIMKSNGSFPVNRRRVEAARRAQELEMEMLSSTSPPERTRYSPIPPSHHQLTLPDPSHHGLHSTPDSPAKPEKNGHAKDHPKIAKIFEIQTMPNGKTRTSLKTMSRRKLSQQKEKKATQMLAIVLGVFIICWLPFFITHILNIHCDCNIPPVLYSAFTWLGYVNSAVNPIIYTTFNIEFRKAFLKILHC
How it was run: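 HEK293 cells stably expressing human DRD2, pre-treated with PDE inhibitor Ro20-1724 (0.1 mM final) and compound 10 min at room temperature, then stimulated with NKH477 (200nM […]) for 30 min. cAMP read by HTRF (665/620 nm).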

[19] = biological target: D(2) dopamine receptor (Homo sapiens) (UniProt P14416); assay: Dopamine D2 receptor (DRD2) small molecule antagonists, cell-based qHTS assay (AID 1963595; active means well fitted inhibition curve with a large enough effect in the signal ratio in the repeat runs, with a control signal flat; the % refers to the signal ratio)
How it was run: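 Human DRD2 antagonist qHTS measuring cAMP by HTRF. The cells are exposed to compound for 10 min, then to NKH477 (200 nM) and quinpirole (12 nM) for 30 min at RT, with Ro20-1724 (0.1 mM) present throughout.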

Compound | Potency [1] | Potency [2] | Potency [3] | Potency [4] | Potency [5] | Potency [6] | Potency [7] | Potency [8] | Potency [9] | Potency [10] | Potency [11] | Potency [12] | Potency [13] | Potency [14] | Potency [15] | Potency [16] | Potency [17] | Potency [18] | Potency [19]
COc1cc(CC(C)N)cc2c1OCO2 (stereo not drawn) | inactive | inactive | inactive | inactive | inactive | inactive | inactive | inactive | inactive | inactive | inactive | 1.44 µM (active) | 15.6 µM (active) | inactive | inactive | inactive | 32 µM (active) | inactive | inactive
Cc1nnc2n1-c1sc(CCC(=O)N3CCOCC3)cc1C(c1ccccc1Cl)=NC2 | inactive | inactive | inactive | inactive | inactive | inactive | inactive | inactive | inactive | inactive | inactive | – | inactive | inactive | – | – | – | inactive | inactive
CC[C@@H](CO)NC(=O)[C@@H]1C=C2c3cccc4[nH]cc(c34)C[C@H]2N(C)C1 | inactive | inactive | inactive | inactive | inactive | inactive | inactive | inactive | inactive | inactive | inactive | – | – | – | inactive | inactive | – | – | –
N[C@@H](Cc1ccc(Oc2cc(I)c(O)c(I)c2)c(I)c1)C(=O)O | inactive | inactive | inactive | inactive | inactive | inactive | inactive | inactive | inactive | inactive | inactive | – | inactive | inactive | inactive | inactive | inactive | inactive | inactive
NC1=NC(=O)C(c2ccccc2)O1 (stereo not drawn) | inactive | inactive | inactive | inactive | inactive | inactive | inactive | inactive | inactive | inactive | inactive | – | – | – | inactive | inactive | inactive | inactive | inactive
ClCc1cccc(Cl)c1 | inactive | inactive | inactive | inactive | inactive | inactive | inactive | inactive | inactive | inactive | inactive | inactive | inactive | inactive | inactive | – | inactive | – | inactive
CC(C)(C)NCC(O)c1ccccc1Cl (stereo not drawn) | inactive | inactive | inactive | inactive | inactive | inactive | inactive | inactive | inactive | inactive | inactive | inactive | – | inactive | – | inactive | inactive | – | –
